Experiments:
Test in all cases: PBM binding z-score (relative to random genomic background probes); higher = stronger binding; sequences stand for … in GC…GCGATTGACAGCGTAGAATGAAGG
[1] = system: FXR:RXRa (NR concentration 270 nM, RXRa partner concentration 90 nM)
Outline: (§1)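 Each nuclear receptor dimer, without ligand, was incubated for 1 h on custom Agilent 4×180K protein-binding microarrays. Binding was detected with antibodies against each partner (one per run), and scanned fluorescence was regression-normalized. The binding z-scores are referenced to random human genomic background probes.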

[2] = system: LXRa:RXRa (NR concentration 270 nM, RXRa partner concentration 90 nM)
Outline: as §1

[3] = system: LXRa homodimer (NR concentration 270 nM)
Outline: as §1

[4] = system: LXRb:RXRa (NR concentration 270 nM, RXRa partner concentration 90 nM)
Outline: as §1

[5] = system: LXRb homodimer (NR concentration 270 nM)
Outline: as §1

[6] = system: PPARa:RXRa (NR concentration 270 nM, RXRa partner concentration 90 nM)
Outline: as §1

[7] = system: PPARg:RXRa (NR concentration 180 nM, RXRa partner concentration 90 nM)
Outline: as §1

[8] = system: PPARg:RXRa 270nM:90nM, anti-RXR (NR concentration 270 nM, RXRa partner concentration 90 nM)
Outline: as §1

[9] = system: PPARg:RXRa 30nM:10nM, anti-RXR (NR concentration 30 nM, RXRa partner concentration 10 nM)
Outline: as §1

[10] = system: PPARg:RXRa 90nM:30nM, anti-RXR (NR concentration 90 nM, RXRa partner concentration 30 nM)
Outline: as §1

[11] = system: PPARg:RXRa DBDmut IVT, anti-RXR (DBD mutation: RXRa K156A/R161A, NR concentration 270 nM, RXRa partner concentration 90 nM)
Outline: as §1

[12] = system: PPARg:RXRa IVT, anti-PPARg (NR concentration 270 nM, RXRa partner concentration 90 nM)
Outline: as §1

[13] = system: PPARg DBDmut:RXRa IVT, anti-PPARg (DBD mutation: PPARg1 K132A/R137A, NR concentration 270 nM, RXRa partner concentration 90 nM)
Outline: as §1

[14] = system: PPARg DBDmut IVT, anti-PPARg (DBD mutation: PPARg1 K132A/R137A, NR concentration 270 nM)
Outline: as §1

[15] = system: PPARg homodimer (NR concentration 180 nM)
Outline: as §1

[16] = system: PXR:RXRa (NR concentration 270 nM, RXRa partner concentration 90 nM)
Outline: as §1

[17] = system: PXR homodimer (NR concentration 270 nM)
Outline: as §1

[18] = system: RARa:RXR (NR concentration 270 nM, RXRa partner concentration 90 nM)
Outline: as §1

[19] = system: RARa homodimer (NR concentration 270 nM)
Outline: as §1

[20] = system: RARb:RXRa (NR concentration 270 nM, RXRa partner concentration 90 nM)
Outline: as §1

| Sequence | PBM binding z-score [1] | PBM binding z-score [2] | PBM binding z-score [3] | PBM binding z-score [4] | PBM binding z-score [5] | PBM binding z-score [6] | PBM binding z-score [7] | PBM binding z-score [8] | PBM binding z-score [9] | PBM binding z-score [10] | PBM binding z-score [11] | PBM binding z-score [12] | PBM binding z-score [13] | PBM binding z-score [14] | PBM binding z-score [15] | PBM binding z-score [16] | PBM binding z-score [17] | PBM binding z-score [18] | PBM binding z-score [19] | PBM binding z-score [20] |
| --- | --- | --- | --- | --- | --- | --- | --- | --- | --- | --- | --- | --- | --- | --- | --- | --- | --- | --- | --- | --- |
| ATCTCTAGGTAAGACTCTGTTCAGTGAAGAACGC | 0.455 | 0.64 | 0.527 | 0.145 | 0.866 | 0.0687 | 0.000617 | 0.133 | 0.343 | 0.426 | 2.14 | 1.19 | 0.717 | 0.753 | 0.889 | -0.0649 | 0.53 | 0.421 | 1.18 | 0.151 |
| AGAACGAGAGCACGCTGAGTTGATAGCAGAGTAG | -0.802 | -0.854 | -0.51 | -0.91 | -1.27 | -0.425 | 0.523 | -0.601 | -0.701 | -0.842 | 0.0563 | -0.2 | -0.0826 | -0.875 | -0.952 | -0.515 | -0.415 | -0.666 | -1.23 | -0.39 |
| CGATCTAGGTCATTGACAGGACAGTGAATAGTAA | 4.68 | 2.86 | 0.511 | 2.07 | 0.134 | 4.52 | 6.86 | 6.06 | 3.13 | 5.68 | 7.84 | 7.9 | 1.48 | 1.96 | 1.92 | 1.64 | 0.255 | 2.35 | 0.361 | 3.61 |
| TCTTGTAGATCTGCAGGTTAAGAAAGCTGGCCAA | 0.0261 | 0.396 | -0.113 | 0.457 | -0.445 | 0.515 | -0.788 | 1.01 | 2.56 | 1.89 | 1.64 | -0.0995 | -0.0196 | -0.962 | -0.597 | 0.206 | -0.0786 | 0.383 | -0.894 | 0.204 |
| ACAGACAGGTGTTGAAGGTAACTCAGGCTATCAT | -0.0696 | -0.375 | -0.136 | -0.298 | -0.389 | -0.0786 | 0.432 | -0.232 | -0.26 | -0.54 | -0.116 | -0.388 | -0.275 | 0.107 | -0.0576 | -0.158 | 0.379 | 0.0742 | -0.513 | -0.084 |
| GCTATTATTTGAAAGGGCAACCGAATGATTCTCG | 0.306 | 0.97 | 1.37 | 0.925 | 0.441 | 1.08 | 0.626 | 1.41 | 0.637 | 0.844 | 0.681 | 0.479 | 0.791 | 0.619 | 1.8 | 0.697 | 1.02 | 1.07 | 2.43 | 2.09 |
| AGAATAAGGTTATTAAGATCAGGGAATTGCGGTC | 1.43 | 1.6 | 0.352 | 1.32 | -0.02 | 2.42 | 1.12 | 1.67 | 0.45 | 1.38 | 2.24 | 1.81 | 1.52 | 0.812 | 1.04 | 1.13 | 0.666 | 1.49 | 1.34 | 1.72 |
| ATATGTAGGTGACATCCGGGTCATTCAGGCTATG | 2.96 | 2.62 | 0.319 | 2.21 | 0.147 | 5.01 | 6.79 | 5.7 | 2.91 | 5 | 7.69 | 8.07 | 4.09 | 3.49 | 3.11 | 3.52 | 2.13 | 3.62 | -0.0147 | 2.14 |
| ACAGACAGGTGATGAATGTAACTCAGGCTATCAT | -0.237 | -0.163 | 0.164 | 0.1 | -0.131 | 0.166 | 0.735 | -0.0666 | 0.338 | -0.0676 | 0.0883 | 0.304 | 0.806 | 0.471 | 0.379 | -0.102 | -0.0195 | 0.181 | 0.656 | 0.0754 |
| CCGACTGGGCCAAAGGTTACCATACTCAGTACGA | 1.06 | 1.26 | 0.13 | 2 | -0.974 | 5.39 | 10.7 | 9.42 | 9.58 | 10.6 | 3.77 | 5.5 | 0.219 | -0.431 | 1.31 | 1.75 | -0.189 | 3.1 | 0.224 | 2.22 |
| CCTATTAGTTCACCATAAGGGCAACCGAAGCTCG | 1.35 | 2.07 | 0.985 | 1.29 | 0.844 | 1.67 | 0.515 | 0.652 | -0.043 | 0.491 | 0.837 | 0.596 | 0.806 | 0.145 | 1.92 | 2.63 | 1.48 | 2.33 | 1.26 | 3.21 |
| AATAGCAGGCCAAGGGTCACTCAAGATTAGTCCG | 2.6 | 3.25 | 0.455 | 2.65 | -0.0727 | 4.75 | 8.33 | 7.83 | 6.83 | 8.23 | 2.14 | 4.27 | 0.158 | -0.162 | 1.57 | 3.26 | -0.222 | 4.09 | 0.758 | 3.54 |
| TAAATGAGGTTAAAGATCAGGGAACGTGGCGTCG | 3.68 | 3.6 | 0.629 | 2.46 | 1.07 | 5.14 | 6.76 | 6.79 | 5.89 | 7.34 | 3.59 | 4.36 | 2.17 | 2.54 | 1.72 | 2.36 | 0.486 | 3.21 | 1.03 | 2.29 |
| AGAATGAGGGTATTAAGATCAGGGAATTGCGGTC | 0.048 | 0.136 | -0.107 | -0.105 | 0.211 | 0.659 | 0.403 | 0.28 | 0.322 | 0.102 | 1.71 | 0.923 | 0.443 | 0.824 | 0.506 | 0.0196 | 0.451 | 0.253 | 0.44 | 0.4 |
| CTACCAAGGTGAACAAGGTCGTAGATTACTATTC | 1.44 | 1.27 | -0.0649 | 1.62 | -0.766 | 2.66 | 1.19 | 1.36 | 0.159 | 0.588 | 2.43 | 2.87 | 0.349 | 0.813 | 0.756 | 2.37 | 0.924 | 2.56 | 0.0983 | 2.17 |
